# Measurements taken from article PMC7826789 (International Journal of Molecular Sciences, 2021).
# Tested on: MAP3K4
# Settings: Compound Concentration (nM):1000
# 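Further: KINOMEscan scanMAX binding as percent activity remaining versus control; lower means stronger binding.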
row,SMILES,Percent Control [%]
1,O=C(Nc1n[nH]c2nc(-c3ccc(O)cc3)c(Br)cc12)C1CC1 [SB-725317],100
2,CC1=C(C(=O)Nc2ccc3[nH]ncc3c2)C(c2ccc(Cl)c(Cl)c2)CC(=O)N1 (stereo not drawn) [GSK299115A],100
3,NS(=O)(=O)c1ccc(N/N=C2\C(=O)Nc3ccc(Cl)cc32)cc1 [GW280670X],100
4,CC1=C(C(=O)Nc2ccc3[nH]ncc3c2)C(c2ccc3ccccc3c2)CC(=O)N1 (stereo not drawn) [GSK270822A],100
5,COc1cccc(-c2c[nH]c3c(N/N=C/c4ccncc4)ncnc23)c1 [GW814408X],100
6,NS(=O)(=O)c1ccc(N/N=C2\C(=O)Nc3ccc(C(=O)NCCc4c[nH]cn4)cc32)cc1 [GW300660X],100
7,CN(C)CCNC(=O)Nc1ccc(N(C)c2ccnc(Nc3ccc(CS(C)(=O)=O)cc3)n2)cc1.Cl [GW830900A],99
8,COc1ccc2cc(-c3c(-c4ccncc4)nc(-c4ccc(S(C)(=O)=O)cc4C)n3C)ccc2c1 [SB-633825],90
9,NS(=O)(=O)c1ccc(N/N=C2\C(=O)Nc3ccc(-c4cnco4)cc32)cc1 [GW276655],82
10,CN(C)c1cc2c(Nc3ccc4c(cnn4Cc4ccccc4)c3)ncnc2cn1 [GW282974X],88
11,COc1ccc2c(-c3ccnc(Nc4cccc(OC(F)(F)F)c4)n3)cnn2n1 [GW810372X],71
12,Cl.O=C(O[C@H]1CN[C@H](C#Cc2cc3ncnc(Nc4ccc5c(cnn5Cc5ccccc5)c4)c3s2)C1)N1CCOCC1 [GSK200398A],82
